HepG2 tox: counter-screen for TGF-b inhibitors: cytotoxicity in HepG2 cells. HepG2 CAGA-GFP viability, ATP luminescence, 18 h. Potency, µM (titrated, usually from 46.1 µM), for the others: at the highest dose activity change, negative = cytotoxicity, most hits filed as cytotoxic. 410,000 tested, 0.76% active. AID 588856
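CellTiter-Glo luminescence gave cytotoxicity after 18 hours at 37 degrees C. The cells were HepG2 CAGA-GFP in 1% FBS DMEM, stimulated with 500 pg/mL TGF-beta after compound addition. %Activity was normalised to no-cell wells (complete cell-killing) and DMSO (no toxicity), and curves were fitted and classified.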
DT40 TDP1 CPT: growth inhibition of DT40 Tdp1-/-;hTDP1 cells with camptothecin (screen for TDP1 inhibitors); Potency, µM (series often up to 46.2 µM), without a hit: at the top dose activity change, negative = growth inhibition, most hits filed as inhibitors; 420,000 tested, 12% active; chicken DT40 Tdp1-/-;hTDP1 cells + 20 nM CPT, ATP luminescence, 48 h; also: % is scaled to controls: 0 for no effect and ±100 for the full control effect; nearly all actives have a fitted effect of over 55% in size
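Cell growth measured by CellTiter-Glo luminescence after a minimum 48 h, 37 C compound exposure with 20 nM CPT in Tdp1-knockout DT40 cells stably expressing hTDP1, seeded 400/well; qHTS titration format.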
ATXN2 expr inh: inhibitors of ATXN2 expression | HEK-293 ATXN2-luciferase reporter, luminescence, 24 h | Potency, µM (titrated, usually from 57 µM), for inactives: at the top dose activity change, negative = inhibition, usual class: inhibitors | 360,000 tested, 0.72% active; also: % is scaled to controls: 0 for no effect and ±100 for the full control effect; nearly all actives have a fitted effect of over 55% in size
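ATXN2-luciferase reporter cells (luciferase flanked by upstream and downstream ATXN2 gene portions) were treated 24 h at 37 °C with compounds at up to 57 uM. SteadyGlo luminescence gave expression; GF-AFC fluorescence gave viability.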
ATXN viability: reduces viability in counter-screen for ATXN expression inhibitors | S2 cells (HEK-293 line with an ATXN2-luciferase reporter) viability, CellTiter-Fluor protease fluorescence, 24 h | Potency, µM (highest dose often 56.7 µM), actives largely listed as cytotoxic | 400,000 tested, 0.49% active | AID 651635; also: nearly all actives have a fitted effect of over 40% in size
TDP1 cell noCPT: qHTS for Inhibitors of human tyrosyl-DNA phosphodiesterase 1 (TDP1): qHTS in cells in absence of CPT. DT40 Tdp1-/- hTDP1 cells, no CPT, ATP luminescence, 48 h. Potency, µM (titrated, usually from 46.2 µM), for inactives: top-dose activity change, negative = growth inhibition, actives largely listed as inhibitors. 420,000 tested, 15% active; also: % is scaled to controls: 0 for no effect and ±100 for the full control effect; nearly all actives have a fitted effect of over 55% in size
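Growth of hTDP1-complemented DT40 Tdp1-knockout cells is measured by ATP luminescence after at least 48 hr compound exposure at 37 °C, with DMSO substituting for the 20 nM CPT used in the parallel screen.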
TGFb inhibitor: blocks TGF-b signaling. Potency, µM (top dose mostly 46.1 µM), without a hit: at the highest dose activity, negative = inhibition, actives largely listed as inhibitors. HepG2 CAGA-GFP TGF-b/SMAD3 reporter, GFP fluorescence, 18 h; TGF-beta stimulated, 500 pg/mL final. 410,000 tested, 1.2% active; also: % is scaled to controls: 0 for no effect and ±100 for the full control effect; nearly all actives have a fitted effect of over 65% in size
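Read-out: total well GFP (ex488/em500-530) summed from mean per-cell fluorescence. Cells: HEPG2 CAGA-GFP, 1% FBS DMEM, 18 h at 37 degrees C with 500 pg/mL final TGF-beta. Unstimulated wells served as the full-inhibition control; stimulated DMSO wells = 0%.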
* marks the source's active call; other numbers are inactive results; [ ] = another dose, or the depositor's remark. An excerpt weighted towards active compounds, which were near 17% of everything screened. Calls follow the shape of the dose curve; as a rule, active = well fitted curve in the direction sought with a large enough effect; inconclusive = small, poorly fitted or top-dose-only effect, or another doubt; inactive = no such curve, though single readings can be large; an effect the other way counts as inactive or inconclusive. Potency is read from the fitted curve at half-maximal effect.

For Cc1cccc(C(=Cc2ccc([N+](=O)[O-])cc2)C(=O)O)c1 the results were HepG2 tox -1%, DT40 TDP1 CPT -24%, ATXN viability inactive, TDP1 cell noCPT inconclusive and TGFb inhibitor 3%.
Cc1ccc(S(=O)(=O)N2[C@H](CC(=O)c3cccs3)OC[C@@H]2C)cc1 was read as DT40 TDP1 CPT inconclusive and TDP1 cell noCPT 23µM*.
Screening COc1ccc(OC)c(NC(=O)Cn2cc(C=O)c3ccccc32)c1 returned HepG2 tox -30%, DT40 TDP1 CPT inconclusive, ATXN2 expr inh -7%, ATXN viability inactive, TDP1 cell noCPT inconclusive and TGFb inhibitor 10µM*.
`Cc1cccc(S(=O)(=O)Nc2nc3ccccc3nc2NCC2CCCO2)c1` (stereo not given) gave HepG2 tox -10%, DT40 TDP1 CPT -10%, ATXN2 expr inh -18%, ATXN viability inactive, TDP1 cell noCPT 2% and TGFb inhibitor 1%.
COc1ccc(-c2c(C)nn3c(-c4ccccc4)cc(-c4ccccc4)nc23)cc1 was read as HepG2 tox -2%, DT40 TDP1 CPT inconclusive, ATXN2 expr inh 1%, ATXN viability inactive, TDP1 cell noCPT inconclusive and TGFb inhibitor 14%.
Screening Cc1ccc2[nH]cc(C(=O)CCl)c2c1 returned HepG2 tox -105%, DT40 TDP1 CPT 2.6µM*, ATXN2 expr inh inconclusive, ATXN viability inconclusive, TDP1 cell noCPT 4.1µM* and TGFb inhibitor inconclusive.
For CCNC(=O)c1ccc2c(c1)sc1nc(-c3cccc(OC)c3)cn12 the results were HepG2 tox -33%, DT40 TDP1 CPT 6.5µM*, TDP1 cell noCPT 7.3µM* and TGFb inhibitor inconclusive.
`Cn1c(=O)c2cc(C(=O)NCCCN3CCN(c4ccccc4F)CC3)sc2c2ccccc21` gave HepG2 tox -3%, DT40 TDP1 CPT 3.7µM*, TDP1 cell noCPT 3.7µM* and TGFb inhibitor inconclusive.
`CCc1c(C)sc(NC(=S)N2CCN(S(C)(=O)=O)CC2)c1C(=O)OC` gave HepG2 tox 2%, DT40 TDP1 CPT -15%, ATXN2 expr inh -26%, ATXN viability inactive, TDP1 cell noCPT -14% and TGFb inhibitor 5%.
`COc1ccc(C(=O)N2CC(=O)Nc3ccccc32)cc1S(=O)(=O)N1CCCC1` gave HepG2 tox 4%, DT40 TDP1 CPT 0%, ATXN2 expr inh -18%, ATXN viability inactive, TDP1 cell noCPT inconclusive and TGFb inhibitor 3%.
CCCCC(=O)Nc1ccc(C(=O)OCc2cc(=O)n3ccsc3n2)cc1 was read as HepG2 tox -6%, DT40 TDP1 CPT inconclusive, ATXN2 expr inh -13%, ATXN viability inactive, TDP1 cell noCPT 16µM* and TGFb inhibitor 15%.
For CCOc1ccc(N(CC)S(=O)(=O)c2cc(Br)cc3c2N(C(C)=O)C(C)C3)cc1 (stereo not given) the results were HepG2 tox -55%, DT40 TDP1 CPT 21µM*, ATXN2 expr inh -9%, ATXN viability inactive, TDP1 cell noCPT 7.3µM* and TGFb inhibitor 10µM*.
Screening CCOC(=O)c1cccc(NC(=O)C(C)n2c(C)c3cnn(-c4ccccc4)c(=O)c3c2C)c1 (stereo not given) returned HepG2 tox -27%, DT40 TDP1 CPT inconclusive, ATXN2 expr inh -8%, ATXN viability inactive, TDP1 cell noCPT -24% and TGFb inhibitor -29%.
For Cn1c(=O)c2[nH]c(CCCCCCCCc3nc4ccccc4[nH]3)nc2n(C)c1=O the results were HepG2 tox -33%, DT40 TDP1 CPT 7.3µM*, ATXN2 expr inh -37%, ATXN viability inconclusive, TDP1 cell noCPT 5.2µM* and TGFb inhibitor inconclusive.
For Cc1onc(-c2ccccc2)c1C(=O)NNC(=S)NC(=O)c1ccc(Cl)cc1Cl the results were HepG2 tox 13µM*, DT40 TDP1 CPT inconclusive, ATXN2 expr inh -17%, ATXN viability inactive, TDP1 cell noCPT inconclusive and TGFb inhibitor inconclusive.
For O=C(CCSCc1cnn(-c2ccccc2)c1-n1cccc1)NCc1ccccc1Cl the results were HepG2 tox -14%, DT40 TDP1 CPT 18µM*, TDP1 cell noCPT inconclusive and TGFb inhibitor inconclusive.
COc1cc(-c2nnc(SCC(=O)c3ccc(C)cc3)o2)cc(OC)c1OC was read as HepG2 tox -18%, DT40 TDP1 CPT inconclusive, ATXN2 expr inh -6%, ATXN viability inactive, TDP1 cell noCPT 23µM* and TGFb inhibitor 0%.
`CC(=O)Nc1sc2c(c1C(c1ccccc1Cl)N1CCN(CCO)CC1)CCCC2` (stereo not given) gave HepG2 tox -48%, DT40 TDP1 CPT inconclusive, ATXN2 expr inh -15%, ATXN viability inactive, TDP1 cell noCPT inconclusive and TGFb inhibitor inconclusive.
Screening CCOC(=O)C1(Cc2ccccc2)CCN(Cc2ccon2)CC1 returned HepG2 tox -2%, DT40 TDP1 CPT -26%, ATXN2 expr inh -6%, ATXN viability inactive, TDP1 cell noCPT -23% and TGFb inhibitor 6%.
`COc1ccc(N2CCN(C(=O)C(C)n3c(=O)cc(C(F)(F)F)c4c(C)nn(C)c43)CC2)cc1` (stereo not given) gave HepG2 tox 0%, DT40 TDP1 CPT 12µM*, ATXN2 expr inh 1%, ATXN viability inactive, TDP1 cell noCPT 12µM* and TGFb inhibitor 0%.
Screening CCc1c(C)sc2c1CCN(Cc1cccc(OC)c1)C2c1ccccc1 (stereo not given) returned HepG2 tox -7%, DT40 TDP1 CPT 7.3µM*, ATXN2 expr inh -25%, ATXN viability inconclusive, TDP1 cell noCPT 5.2µM* and TGFb inhibitor inconclusive.
CCc1cccc(C)c1Nc1c(-c2ccccc2)nc2sccn12 was read as HepG2 tox -34%, DT40 TDP1 CPT inconclusive, TDP1 cell noCPT 18µM* and TGFb inhibitor inconclusive.
Screening COC(=O)CSc1cc(C)nc2ccc(OC)cc12 returned HepG2 tox -4%, DT40 TDP1 CPT -4%, ATXN2 expr inh 8%, ATXN viability inactive, TDP1 cell noCPT -11% and TGFb inhibitor 4%.

High-throughput results from PubChem BioAssay.
